The supplement of paper PMC10849652
Targets with a hit are over-represented here; the source holds about 7,900 in all. About 0.6% of all pairs of compound and target were hits. Unmarked numbers belong to inactive results.

Tests used:
Assay in all cases: log2 fold change, soluble protein after heating vs DMSO (PISA); higher = thermal stabilisation; K562 cells, 10 uM, 30 min; active = over 0.2 and 3.5 SD of the protein, either way, in both replicates (recomputed)
[1] = compound: CC1=C(C=C(C=C1)NC(=O)C2=CC(=CC=C2)C(C)(C)C#N)NC3=CC4=C(C=C3)N=CN(C4=O)C
In short: (§1)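 K562 cells at 2×10^6 cells/mL were treated for 30 min with 10 μM compound, and aliquots were heated for 3 min over 48°C-58°C before pooling. Extraction used PBS with 0.5% NP-40 at 4°C, and soluble protein was the supernatant after 21,000xg for 90 min, measured by TMTpro 16plex LC-MS/MS with channel sums equalised. Thermal stability values, relative to control samples and from duplicates, are log2 fold changes.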

[2] = compound: CC1=C(C=C(C=C1)NC(=O)C2=CC(=CC=C2)N(C)C)NC(=O)C3=CC=C(C=C3)O
In short: as §1

[3] = compound: CC1=CC=C(C=C1)SC2=C3C=C(SC3=CN=C2)C(=O)N
In short: as §1

[4] = compound: CC1=NC(=CC=C1)C2=C(N=C(N2)C(C)(C)C)C3=CC4=NC=CN=C4C=C3
In short: as §1

Nexturastat A = compound: CCCCN(Cc1ccc(C(=O)NO)cc1)C(=O)Nc1ccccc1 [Nexturastat A]
In short: as §1

vemurafenib = compound: CCCS(=O)(=O)Nc1ccc(F)c(C(=O)c2c[nH]c3ncc(-c4ccc(Cl)cc4)cc23)c1F [vemurafenib]
In short: as §1

[5] = compound: CCCS(=O)(=O)Nc1ccc(F)c(C(=O)c2c[nH]c3ncc(Cl)cc23)c1F
In short: as §1

[6] = compound: CCCc1cc(C)[nH]c(=O)c1CNC(=O)c1cc(-c2ccnc(N3CCN(C)CC3)c2)cc2c1cnn2C(C)C
In short: as §1

givinostat = compound: CCN(CC)Cc1ccc2cc(COC(=O)Nc3ccc(C(=O)NO)cc3)ccc2c1 [givinostat]
In short: as §1

barasertib = compound: CCN(CCCOc1ccc2c(Nc3cc(CC(=O)Nc4cccc(F)c4)[nH]n3)ncnc2c1)CCOP(=O)(O)O [barasertib]
In short: as §1

[7] = compound: CC[C@@H]1C(=O)N(C)c2cnc(Nc3ccc(C(=O)NC4CCN(C)CC4)cc3OC)nc2N1C1CCCC1
In short: as §1

volasertib = compound: CC[C@@H]1C(=O)N(C)c2cnc(Nc3ccc(C(=O)N[C@H]4CC[C@H](N5CCN(CC6CC6)CC5)CC4)cc3OC)nc2N1C(C)C [volasertib]
In short: as §1

[8] = compound: CC[C@H](C)N1C=C(C2=C(C=C(C=C21)C3=CN=C(C=C3)N4CCNCC4)C(=O)NCC5=C(C=C(NC5=O)C)C)C
In short: as §1

epoxomicin = compound: CC[C@H](C)[C@@H](C(=O)N[C@@H]([C@@H](C)O)C(=O)N[C@@H](CC(C)C)C(=O)[C@]1(CO1)C)NC(=O)[C@H]([C@@H](C)CC)N(C)C(=O)C [epoxomicin]
In short: as §1

[9] = compound: CCn1c(C(=O)N(C2CC2)C2CC2)cc2c3c(ncn3C)c(Nc3cc(C)n(C)n3)nc21
In short: as §1

[10] = compound: CCn1cc(-c2ccnc3[nH]c(-c4cccc(CN(C)C)c4)cc23)c(-c2ccc(NC(=O)N(C)C)cc2)n1
In short: as §1

[11] = compound: CN(C)CC(=O)Nc1ccc2[nH]c(=O)c3ccccc3c2c1
In short: as §1

rosiglitazone = compound: CN(CCOC1=CC=C(C=C1)C[C@H]2C(=O)NC(=O)S2)C3=CC=CC=N3 (racemic) [rosiglitazone]
In short: as §1

[12] = compound: CN1C2=C(C3=C1C(=O)N(N=C3)CC4=CC(=CC=C4)N)SC(=C2)S(=O)C
In short: as §1

[13] = compound: CN1CCC(CNc2ccc3ncc(-c4cccc(OC(F)(F)F)c4)n3n2)CC1
In short: as §1

UniProt Q9UNM6, sequence (Q9UNM6 whole entry, looked up): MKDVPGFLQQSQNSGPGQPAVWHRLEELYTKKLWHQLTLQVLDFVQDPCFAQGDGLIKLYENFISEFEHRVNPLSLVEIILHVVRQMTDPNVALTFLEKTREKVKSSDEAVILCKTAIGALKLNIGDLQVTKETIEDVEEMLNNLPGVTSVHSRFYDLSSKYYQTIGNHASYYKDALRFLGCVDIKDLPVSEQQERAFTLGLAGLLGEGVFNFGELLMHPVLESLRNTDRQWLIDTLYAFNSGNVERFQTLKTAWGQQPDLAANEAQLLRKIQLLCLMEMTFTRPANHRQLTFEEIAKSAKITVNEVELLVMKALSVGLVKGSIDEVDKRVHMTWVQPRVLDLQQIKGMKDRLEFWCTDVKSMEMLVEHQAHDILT
UniProt Q9NP80, sequence (Q9NP80 whole entry, looked up): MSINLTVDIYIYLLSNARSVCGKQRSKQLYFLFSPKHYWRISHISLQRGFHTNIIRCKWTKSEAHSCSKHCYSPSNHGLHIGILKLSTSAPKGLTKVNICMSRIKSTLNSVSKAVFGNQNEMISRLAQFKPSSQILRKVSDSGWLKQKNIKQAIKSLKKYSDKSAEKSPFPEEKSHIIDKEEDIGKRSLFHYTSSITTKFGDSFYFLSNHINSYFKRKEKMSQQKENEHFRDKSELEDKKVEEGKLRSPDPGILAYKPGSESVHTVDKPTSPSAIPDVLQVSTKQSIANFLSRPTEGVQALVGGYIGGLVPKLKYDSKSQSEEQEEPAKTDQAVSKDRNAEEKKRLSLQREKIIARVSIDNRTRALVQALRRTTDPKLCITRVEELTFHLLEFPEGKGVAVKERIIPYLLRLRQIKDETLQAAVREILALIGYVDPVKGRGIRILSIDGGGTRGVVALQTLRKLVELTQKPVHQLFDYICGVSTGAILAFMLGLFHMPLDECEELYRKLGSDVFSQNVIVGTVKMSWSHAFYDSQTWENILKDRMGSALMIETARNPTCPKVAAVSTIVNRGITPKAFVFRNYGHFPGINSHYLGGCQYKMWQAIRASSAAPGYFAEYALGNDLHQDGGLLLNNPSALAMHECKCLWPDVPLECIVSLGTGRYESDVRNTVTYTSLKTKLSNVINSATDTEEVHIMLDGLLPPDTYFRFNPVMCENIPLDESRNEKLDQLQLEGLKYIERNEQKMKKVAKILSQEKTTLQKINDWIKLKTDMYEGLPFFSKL
UniProt Q9UHX1, sequence (Q9UHX1 whole entry, looked up): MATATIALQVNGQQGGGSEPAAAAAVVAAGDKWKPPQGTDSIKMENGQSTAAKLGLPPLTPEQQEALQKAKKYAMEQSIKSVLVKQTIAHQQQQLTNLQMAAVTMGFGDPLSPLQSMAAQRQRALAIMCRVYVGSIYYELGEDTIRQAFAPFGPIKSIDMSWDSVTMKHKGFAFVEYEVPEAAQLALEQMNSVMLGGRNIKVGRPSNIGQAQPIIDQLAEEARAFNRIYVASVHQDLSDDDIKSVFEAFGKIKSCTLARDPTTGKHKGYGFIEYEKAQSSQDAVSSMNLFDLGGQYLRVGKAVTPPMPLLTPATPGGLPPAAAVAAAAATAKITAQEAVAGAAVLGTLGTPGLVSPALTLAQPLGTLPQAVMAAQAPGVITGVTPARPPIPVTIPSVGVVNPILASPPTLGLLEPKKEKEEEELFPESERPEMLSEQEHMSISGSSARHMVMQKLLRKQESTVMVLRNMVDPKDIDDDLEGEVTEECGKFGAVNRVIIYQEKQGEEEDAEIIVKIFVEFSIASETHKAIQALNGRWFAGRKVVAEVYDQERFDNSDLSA
UniProt Q9H300, sequence (Q9H300 whole entry, looked up): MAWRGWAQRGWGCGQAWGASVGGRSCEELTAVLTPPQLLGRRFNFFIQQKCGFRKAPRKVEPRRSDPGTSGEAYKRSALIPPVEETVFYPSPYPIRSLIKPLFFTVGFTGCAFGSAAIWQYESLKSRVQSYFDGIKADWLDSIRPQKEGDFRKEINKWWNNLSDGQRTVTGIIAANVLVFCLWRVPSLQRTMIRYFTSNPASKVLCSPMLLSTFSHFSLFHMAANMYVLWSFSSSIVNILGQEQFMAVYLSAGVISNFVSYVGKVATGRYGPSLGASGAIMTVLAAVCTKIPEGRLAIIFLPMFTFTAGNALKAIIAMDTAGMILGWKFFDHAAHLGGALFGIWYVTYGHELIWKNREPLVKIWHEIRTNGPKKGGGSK
UniProt P62333, sequence (P62333 whole entry, looked up): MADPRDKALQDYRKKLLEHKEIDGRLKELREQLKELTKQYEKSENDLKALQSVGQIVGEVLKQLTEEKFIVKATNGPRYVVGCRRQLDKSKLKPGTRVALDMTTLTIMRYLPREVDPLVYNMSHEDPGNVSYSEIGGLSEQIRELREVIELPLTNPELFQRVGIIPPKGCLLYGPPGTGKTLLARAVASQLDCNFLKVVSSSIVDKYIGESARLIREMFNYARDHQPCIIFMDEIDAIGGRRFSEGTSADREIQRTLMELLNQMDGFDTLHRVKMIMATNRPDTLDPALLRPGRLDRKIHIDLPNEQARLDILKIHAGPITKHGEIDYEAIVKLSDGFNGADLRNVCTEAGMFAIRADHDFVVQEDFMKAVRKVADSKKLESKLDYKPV
UniProt Q9NR22, sequence (Q9NR22 whole entry, looked up): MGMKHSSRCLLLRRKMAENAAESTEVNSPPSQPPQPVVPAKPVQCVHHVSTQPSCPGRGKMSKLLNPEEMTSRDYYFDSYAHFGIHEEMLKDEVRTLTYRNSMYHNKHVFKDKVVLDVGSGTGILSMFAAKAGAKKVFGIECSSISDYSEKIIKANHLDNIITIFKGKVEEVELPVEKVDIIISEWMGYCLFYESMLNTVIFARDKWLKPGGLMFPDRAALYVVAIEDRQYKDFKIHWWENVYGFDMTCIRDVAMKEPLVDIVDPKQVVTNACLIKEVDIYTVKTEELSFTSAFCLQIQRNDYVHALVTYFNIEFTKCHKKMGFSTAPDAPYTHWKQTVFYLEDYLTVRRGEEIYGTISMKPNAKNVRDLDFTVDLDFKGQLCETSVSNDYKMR

Row | Target | log2 fold change [1] | log2 fold change [2] | log2 fold change [3] | log2 fold change [4] | log2 fold change (Nexturastat A) | log2 fold change (vemurafenib) | log2 fold change [5] | log2 fold change [6] | log2 fold change (givinostat) | log2 fold change (barasertib) | log2 fold change [7] | log2 fold change (volasertib) | log2 fold change [8] | log2 fold change (epoxomicin) | log2 fold change [9] | log2 fold change [10] | log2 fold change [11] | log2 fold change (rosiglitazone) | log2 fold change [12] | log2 fold change [13]
1 | PRMT8 (UniProt Q9NR22) | 0.285 | -0.033 | 0.097 | 0.016 | -0.125 | 0.028 | 0.156 | -0.009 | -0.043 | 0.031 | 0.019 | -0.074 | 0.011 | 0.017 | 0.035 | -0.087 | -0.022 | -0.026 | -0.117 | -0.009
2 | PSMD13 (UniProt Q9UNM6) | 0.03 | 0.034 | -0.068 | -0.029 | 0.064 | -0.05 | -0.048 | -0.016 | -0.05 | -0.041 | 0.075 | 0.217 | 0.008 | -0.288 (active) | 0.012 | 0.043 | -0.01 | 0.009 | 0.02 | 0.038
3 | PUF60 (UniProt Q9UHX1) | 0.046 | -0.018 | 0.043 | 0.022 | -0.003 | 0.034 | 0.14 | 0.009 | 0.022 | 0.025 | -0.078 | -0.304 (active) | 0.033 | 0.028 | -0.045 | -0.032 | 0.007 | 0.022 | -0.031 | 0.051
4 | PNPLA8 (UniProt Q9NP80) | 0.001 | 0.026 | 0.007 | -0.027 | 0.041 | -0.002 | -0.005 | 0.084 | 0.067 | 0.066 | -0.048 | -0.184 | -0.07 | 0.112 | -0.01 | -0.07 | 0.029 | 0.069 | 0.003 | -0.262 (active)
5 | PSMC6 (UniProt P62333) | 0 | 0.022 | -0.034 | -0.043 | 0.034 | -0.067 | -0.069 | 0.01 | -0.081 | -0.055 | 0.033 | 0.178 | -0.021 | -0.312 (active) | -0.012 | 0.029 | -0.03 | -0.038 | 0.009 | 0.018
6 | PARL (UniProt Q9H300) | 0 | 0.025 | 0.02 | 0.002 | -0.098 | -0.014 | 0.057 | -0.036 | 0.068 | -0.022 | -0.059 | -0.008 | -0.009 | -0.076 | 0.031 | -0.062 | -0.035 | 0.035 | -0.004 | -0.134
